{
  "source": "PubChem BioAssay AID624116",
  "about": "(National Center for Advancing Translational Sciences (NCATS), 2012)",
  "note": "Records with an inconclusive call do not appear. A number with no mark means an inactive call. Calls follow the shape of the dose curve; as a rule, active = well fitted activation curve with a large enough effect; inconclusive = small, poorly fitted or top-dose-only effect; inactive = no such curve, though single readings can be large or run the other way.",
  "data": [
    {"assay": "qHTS Assay for Rab9 Promoter Activators: Hit Validation Using Renilla Luciferase Read-Out for Rab9; also: % of control where 0% means no effect", "settings": "Huh7 Rab9 promoter Renilla luciferase reporter, 24 h; series mostly up to 76.9 µM; activation, negative = inhibition: at the top concentration", "excerpt": "Niemann Pick Type C (NPC) is a rare neurodegenerative lipidosis that is characterized by lipid storage in the endosomal/lysosomal system. Treatment modalities for this devastating disease are currently non-existent due to the severe obstacles associated with accessing the central nervous system with proteins or genes. The majority of mutations causing NPC disease are missense mutations that are distributed throughout the length of the NPC1 protein, with the most prevalent being the I1061T allele. Although NPC1 mutant proteins may be functional, they are typically trapped in the ER due to misfolding. […] We have developed and optimized a cell based renilla luciferase reporter assay in 1536 well format for the identification of up-regulators of the mutant Rab9 promoter. This assay presents data on the validation of hits from the primary screen, which used a firefly luciferase read-out. NIH Chemical Genomics Center [NCGC] NIH Molecular Libraries Probe Production centers Network [MLPCN] MLPCN Grant: MH089375 Assay Submitter (PI): Yiannis A. Ioannou\nHuh7 cells stably expressing NPC promoter-luciferase will be seeded at 1,500 cells/well in 5 uL in 1,536-well white opaque plates with 23 nL/well of compound in DMSO solution. The assay plates will be incubated at 37 deg C for 24 hours, after which 3 uL/well BriteLite plus luciferase detection reagent mixture (Perkin Elmer) will be added. Luminescence signal will be measured in a ViewLux plate reader (Perkin Elmer) after a 10 minute incubation at the room temperature.", "units": {"activation, negative = inhibition": "%"}, "values": [
      {"smiles": "COc1ccc(C(CC(=O)N2CCC3(CC2)OCCO3)NS(=O)(=O)c2ccc(F)cc2)cc1", "note": "(stereo unspecified)", "activation, negative = inhibition": 15.6},
      {"smiles": "COc1cccc(CCNCc2ccc(SC)cc2)c1", "activation, negative = inhibition": -12.3},
      {"smiles": "O=C1c2ccccc2C(=O)N1Cc1nc2ccccc2c(=O)n1-c1cccnc1", "activation, negative = inhibition": -4.75},
      {"smiles": "CN1CCc2cc3c(c4c2C1Cc1ccccc1-4)OCO3", "note": "(stereo unspecified)", "activation, negative = inhibition": -35.6},
      {"smiles": "Cc1cccn2c(NCC3CCCO3)c(C(C)C)nc12", "note": "(stereo unspecified)", "activation, negative = inhibition": -5.59},
      {"smiles": "CCC(=NCc1cccnc1)c1c(O)n(-c2ccccc2)c(=O)[nH]c1=O", "activation, negative = inhibition": -4.69}
    ]}
  ]
}
